From PubChem BioAssay (NCATS) come the findings set out here.

A short description of experiment [1]: qHTS for differential inhibitors of proliferation of Plasmodium falciparum line D10 (AID 1877).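 Further: potency means the concentration at half of the fitted maximal effect; parasites grown with compound for 72 h before DNA staining.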
The nature of experiment [2]: qHTS for differential inhibitors of proliferation of Plasmodium falciparum line Dd2 (AID 1882). Further: potency means the concentration at half of the fitted maximal effect; nearly all actives have a fitted effect of over 65% in size. Conditions: Potency: Plasmodium falciparum Dd2 proliferation inhibition. A digest of the protocol:
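RBC culture, 0.3% parasitemia / 2.5% Hct final; cpd added by pin tool in DMSO; 72 h, 37 C, 5% CO2; lysis buffer + SYBR Green I, o/n RT dark; FI 485/535; norm. to artemisinin 0.29 uM and DMSO.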
On the technique in general: In qHTS, concentration-response curves come from the screen itself.

A short description of experiment [3]: qHTS for differential inhibitors of proliferation of Plasmodium falciparum line W2 (AID 1883).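 Further: potency means the concentration at half of the fitted maximal effect; parasites grown with compound for 72 h before lysis and staining.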 Conditions: Potency: Plasmodium falciparum W2 proliferation inhibition.
Experiment [4] can be described thus: qHTS for differential inhibitors of proliferation of Plasmodium falciparum line HB3 (AID 1886).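 Further: potency means the concentration at half of the fitted maximal effect; parasites grown with compound for 72 h before SYBR Green readout.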 Conditions: Potency: Plasmodium falciparum HB3 proliferation inhibition.
Experiment [5] addresses ATP-dependent DNA helicase Q1 (Homo sapiens) (UniProt P46063). The experiment in a line: qHTS Validation Assay for Inhibitors of RecQ-Like Dna Helicase 1 (RECQ1) (AID 2353). A digest of the protocol:
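RECQ1T1 50 nM; forked duplex (20 bp + 30-nt ss tails) 200 nM, ATP 2 mM final; pH 8.0, 2 mM MgCl2, 2.5 ug/ml poly(dI-dC); 15 min compound preincubation; discontinuous kinetic read over 2 h at RT.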

Experiment [6] is described as follows: Cytometric Cell-Based qHTS for Inhibitors of the mTORC1 Signaling Pathway in MEF (Tsc2-/-, p53-/-) Cells (AID 2660).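 Further: Tsc2 and p53 null MEFs carrying empty vector with compound for 24 h; percent of cells above a phospho-rpS6 to PI ratio cutoff in each well.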 In outline:
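Cells are plated, treated with compound for 24 hrs at 37 degree Celsius, then fixed, blocked and immunostained for phospho-rpS6 Ser235/236. Propidium iodide counterstain follows. Per-well % positive cells is derived from the PI-normalized phospho-S6 signal.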

Experiment [7] in a line: High Content Imaging Cell-Based qHTS for Inhibitors of the mTORC1 Signaling Pathway in MEF (Tsc2-/-, p53-/-) Cells (AID 2666).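 Further: percent of cells scored positive for phospho-rpS6 Ser235/236 immunostaining by imaging.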 Conditions: at 38.3 µM (top of the series). In outline:
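Inhibition of rpS6 phosphorylation is measured by immunofluorescence imaging in empty-vector Tsc2-/-, p53-/- mouse embryonic fibroblasts after 24 hrs compound exposure at 37 degree Celsius. Results are reported as % positive cells per well.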

Experiment [8] can be described thus: High Content Imaging Cell-Based qHTS for Inhibitors of the mTORC1 Signaling Pathway in MEF Cells (AID 2667).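 Further: Tsc2-/- p53-/- MEFs stably re-expressing wild-type Tsc2 exposed 24 h.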 In outline: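 Fixed-cell imaging of phospho-S6 (Ser235/236, Alexa-488) after 24 hrs of compound treatment at 37 degree Celsius. Signal was normalized to Hoechst, and thresholds from the highest and lowest wells split cells into % active versus % non-active.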

Experiment [9] deals with Ubiquitin carboxyl-terminal hydrolase 2 (Homo sapiens) (UniProt O75604). Kind of experiment: qHTS Validation Assay for Inhibitors of Ubiquitin-specific Protease USP2a Using CHOP2 as the Reporter (AID 463106). A digest of the protocol: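 Inhibition is expressed relative to NEM as the full-inhibition control, with concentration-response curves classed by fit quality, magnitude and activity. Enzyme (USP2 core, 10nM) meets 25nM Ub-CHOP2 after compound preincubation; readings are taken at 60min.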
Ubiquitin carboxyl-terminal hydrolase 2 (Homo sapiens), sequence (O75604 whole entry, looked up): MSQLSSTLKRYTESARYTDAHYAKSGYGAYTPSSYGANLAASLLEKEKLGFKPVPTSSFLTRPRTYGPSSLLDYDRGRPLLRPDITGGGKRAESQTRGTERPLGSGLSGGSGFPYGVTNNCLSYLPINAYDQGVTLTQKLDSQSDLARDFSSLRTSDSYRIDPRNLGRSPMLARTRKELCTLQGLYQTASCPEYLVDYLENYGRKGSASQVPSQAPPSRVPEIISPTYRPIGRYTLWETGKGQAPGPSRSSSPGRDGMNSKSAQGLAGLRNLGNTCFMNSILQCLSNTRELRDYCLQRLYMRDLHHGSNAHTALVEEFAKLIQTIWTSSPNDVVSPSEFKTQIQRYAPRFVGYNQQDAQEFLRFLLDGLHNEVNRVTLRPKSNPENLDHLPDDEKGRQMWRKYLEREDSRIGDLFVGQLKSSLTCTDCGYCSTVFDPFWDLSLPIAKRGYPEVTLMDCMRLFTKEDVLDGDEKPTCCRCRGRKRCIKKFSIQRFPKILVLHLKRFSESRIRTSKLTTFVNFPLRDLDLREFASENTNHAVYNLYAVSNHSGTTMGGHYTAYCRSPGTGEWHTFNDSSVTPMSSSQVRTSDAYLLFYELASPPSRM

In experiment [10] the target is Tumor susceptibility gene 101 protein (Homo sapiens) (UniProt Q99816). Kind of experiment: qHTS Validation Assay for Iinhibitors of HIV-1 Budding by Blocking the Interaction of PTAP/TSG101 (AID 485342; calls by dose curve). A digest of the protocol:
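Fluorescence anisotropy measured PTAP-Tsg101 interaction. Final concentrations were 10 uM protein domain and 50 nM labeled peptide, equilibrated 20 min at room temperature.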

In experiment [11] the target is Beta-2 adrenergic receptor (Homo sapiens) (UniProt P07550). The experiment in a line: qHTS validation assay of beta-arrestin-biased ligands of beta2-adrenergic receptor (AID 485366). A digest of the protocol:
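Compound series up to 46 microM applied to beta2-AR/beta-arrestin Tango cells, 18 hr, 37 degrees C, 5% CO2. Read-out: tTA-driven luciferase luminescence, converted to %Activity; concentration-response curves assigned curve classes.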

The target of experiment [12] is ATP-dependent 6-phosphofructokinase (Trypanosoma brucei brucei) (UniProt O15648). The experiment in a line: qHTS Validation Assay to Find Inhibitors of T. brucei phosphofructokinase (AID 485368). In outline:
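qHTS format, up to 57 uM. PFK 1.25 nM; F6P 0.5 mM; ATP 0.1 mM; 5 mM MgCl2, 0.01% Tween20, 0.1% BSA; 0.1 M TEA pH 8.0; 45 min RT; ADP-Glo readout; no-enzyme control = full inhibition.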

A short description of experiment [13]: Quantitative high throughput screen for delayed death inhibitors of the malarial parasite plastid, 96 hour incubation (AID 488745). Further: potency means the concentration at half of the fitted maximal effect; nearly all actives have a fitted effect of over 70% in size. In outline: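 Two-generation (96 h) exposure of luciferase-reporter P. falciparum in erythrocytes, 2% hematocrit, 0.1% parasitemia final, 37 C, 5% CO2, RPMI 1640 with 0.5% Albumax. Growth inhibition scored by reduced luminescence.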

Experiment [14] addresses Thioredoxin reductase 1, cytoplasmic (Rattus norvegicus) (UniProt O89049). Kind of experiment: qHTS Assay for Substrates of Mammalian Selenoprotein Thioredoxin Reductase 1 (TrxR1) (AID 488772).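 Further: a drop in NADPH fluorescence below the no-compound background marks a TrxR1 substrate.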 In outline: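 In this dual-purpose format, potential substrates are identified from the first fluorescence read after selenite addition, not from the 8-minute delta. Rat enzyme is preincubated with NADPH and then with compound at ~22 deg C.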

Experiment [15] has the same target. Kind of experiment: qHTS Assay for Inhibitors of Mammalian Selenoprotein Thioredoxin Reductase 1 (TrxR1) (AID 488773).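 Further: drop in NADPH fluorescence over an 8 min run after selenite addition; nearly all actives have a fitted effect of over 40% in size.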 Conditions: Potency: inhibition. A digest of the protocol: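 Inhibition is scored from the loss of NADPH fluorescence between first and last reads of an 8-min kinetic run. Selenite (400 uM) was the substrate, added after 15 min compound preincubation at room temperature.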

Experiment [16] has as its target Flap endonuclease 1 (Homo sapiens) (UniProt P39748). The experiment in a line: qHTS Validation Assay for the Inhibitors of Human Flap endonuclease 1 (FEN1) (AID 488816). In outline:
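Steps: add FEN1 (10 nM reagent) or buffer only; pin compounds; hold 15 min at room temperature; start with substrate, 50 nM final; read at 0 and 15 min; correct, normalize and fit a four-parameter Hill curve.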

The target of experiment [17] is M-phase phosphoprotein 8 (Homo sapiens) (UniProt Q99549). Kind of experiment: qHTS Validation Assay for Inhibitors for MPP8 Chromodomain Interactions with Methylated Histone Tails (AID 488949). Further: potency means the concentration at half of the fitted maximal effect; nearly all actives have a fitted effect of over 55% in size. A digest of the protocol:
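Disruption of the preformed MPP8–trimethyl-H3K9 peptide complex (both 50 nM, 30 min, RT) is measured after 30 min compound exposure, using AlphaScreen proximity beads; aurintricarboxylic acid titration serves as plate control.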

Experiment [18] has as its target Methanococcus maripaludis chaperonin (MmCpn) (UniProt Q6LX38). Kind of experiment: High-Throughput Screening for Modulators of Cytosolic Chaperonin Activity: MmCpn Primary Screen (AID 488978).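 Further: 50 nM MmCpn enzyme hydrolysing 30 µM ATP at 37 °C.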 A digest of the protocol: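 Measures ATPase turnover of the M. maripaludis chaperonin (50 nM final) against 30 uM ATP over 10 min at 37C, with compound added 5 min beforehand at room temperature. ADP is quantified by HTRF immunodetection.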

The target in experiment [19] is Transient receptor potential cation channel subfamily V member 1 (Homo sapiens) (UniProt Q8NER1). Kind of experiment: HTS Assay for Compounds that Act as Enhancers of the Vanilloid Receptor 1 (AID 488979). A digest of the protocol: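 TRPV1-expressing cells loaded with Fluo-8 calcium dye; compounds added and calcium influx read kinetically for 3 min (agonist phase), then capsaicin at EC20 added and read 2 min more for enhancement. Fluorescence ex 480/em 520 nm.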

Experiment [20] addresses Thyrotropin receptor (Homo sapiens) (UniProt P16473). The experiment in a line: qHTS Assay for Antagonists of the Thyroid Stimulating Hormone Receptor (AID 488980). A digest of the protocol:
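Cells expressing human TSHR (HEK293) are dispensed in HBSS/HEPES containing 70 uM RO 20-1724, compound is added, then TSH at EC80 (4 nM final). Antibody in lysis buffer follows, 30 minutes at room temperature before HTRF detection.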

Several values for one entry are separate records, joined by “and”; a condition that tells them apart may be missing. Identical values can stand only once. A number with no mark means an inactive call. Results filed as inconclusive are left out. Activity calls are given as the source filed them. Unless noted, the call rests on the fitted dose curve; in most records, active means well fitted curve in the direction sought with a large enough effect; inconclusive means small, poorly fitted or top-dose-only effect, or another doubt; inactive means no such curve, though single readings can be large; an effect the other way counts as inactive or inconclusive.

M-phase phosphoprotein 8 (Homo sapiens), sequence (Q99549 whole entry, looked up): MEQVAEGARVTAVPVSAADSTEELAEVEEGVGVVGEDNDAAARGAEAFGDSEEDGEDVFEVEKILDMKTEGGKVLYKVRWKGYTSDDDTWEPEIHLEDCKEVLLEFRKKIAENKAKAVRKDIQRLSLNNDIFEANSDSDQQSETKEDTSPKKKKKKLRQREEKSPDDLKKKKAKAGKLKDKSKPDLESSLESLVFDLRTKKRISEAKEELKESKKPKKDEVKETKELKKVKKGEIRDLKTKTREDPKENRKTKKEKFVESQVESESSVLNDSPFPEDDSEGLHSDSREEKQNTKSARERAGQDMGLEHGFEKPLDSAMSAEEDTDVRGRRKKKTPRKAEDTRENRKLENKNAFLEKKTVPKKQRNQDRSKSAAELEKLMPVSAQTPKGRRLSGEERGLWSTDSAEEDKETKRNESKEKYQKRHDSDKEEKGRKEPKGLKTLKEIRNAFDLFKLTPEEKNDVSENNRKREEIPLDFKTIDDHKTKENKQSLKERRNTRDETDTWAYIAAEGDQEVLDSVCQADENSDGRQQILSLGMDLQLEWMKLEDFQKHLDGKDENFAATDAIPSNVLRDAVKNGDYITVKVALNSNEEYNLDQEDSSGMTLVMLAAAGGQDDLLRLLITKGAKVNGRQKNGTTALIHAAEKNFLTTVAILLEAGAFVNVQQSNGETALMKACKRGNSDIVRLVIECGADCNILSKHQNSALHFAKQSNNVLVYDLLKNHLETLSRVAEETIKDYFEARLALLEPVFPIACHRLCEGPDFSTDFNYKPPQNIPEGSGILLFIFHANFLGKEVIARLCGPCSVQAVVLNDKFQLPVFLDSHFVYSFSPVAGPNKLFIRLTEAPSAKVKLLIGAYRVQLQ
Thioredoxin reductase 1, cytoplasmic (Rattus norvegicus), sequence (O89049 whole entry, looked up): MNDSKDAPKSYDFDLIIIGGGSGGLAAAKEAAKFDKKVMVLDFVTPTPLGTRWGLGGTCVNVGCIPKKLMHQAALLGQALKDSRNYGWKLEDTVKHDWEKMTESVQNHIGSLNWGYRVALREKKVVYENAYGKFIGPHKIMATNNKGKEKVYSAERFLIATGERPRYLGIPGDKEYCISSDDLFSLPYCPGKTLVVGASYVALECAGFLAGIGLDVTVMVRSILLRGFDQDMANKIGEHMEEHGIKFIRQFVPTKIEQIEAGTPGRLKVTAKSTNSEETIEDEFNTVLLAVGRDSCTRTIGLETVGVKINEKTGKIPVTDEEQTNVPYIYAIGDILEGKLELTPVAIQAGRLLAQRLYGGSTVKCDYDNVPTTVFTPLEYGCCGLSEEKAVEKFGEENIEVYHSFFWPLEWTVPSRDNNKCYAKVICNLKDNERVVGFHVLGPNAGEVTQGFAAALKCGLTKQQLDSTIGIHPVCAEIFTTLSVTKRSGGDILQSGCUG
ATP-dependent DNA helicase Q1 (Homo sapiens), sequence (P46063 whole entry, looked up): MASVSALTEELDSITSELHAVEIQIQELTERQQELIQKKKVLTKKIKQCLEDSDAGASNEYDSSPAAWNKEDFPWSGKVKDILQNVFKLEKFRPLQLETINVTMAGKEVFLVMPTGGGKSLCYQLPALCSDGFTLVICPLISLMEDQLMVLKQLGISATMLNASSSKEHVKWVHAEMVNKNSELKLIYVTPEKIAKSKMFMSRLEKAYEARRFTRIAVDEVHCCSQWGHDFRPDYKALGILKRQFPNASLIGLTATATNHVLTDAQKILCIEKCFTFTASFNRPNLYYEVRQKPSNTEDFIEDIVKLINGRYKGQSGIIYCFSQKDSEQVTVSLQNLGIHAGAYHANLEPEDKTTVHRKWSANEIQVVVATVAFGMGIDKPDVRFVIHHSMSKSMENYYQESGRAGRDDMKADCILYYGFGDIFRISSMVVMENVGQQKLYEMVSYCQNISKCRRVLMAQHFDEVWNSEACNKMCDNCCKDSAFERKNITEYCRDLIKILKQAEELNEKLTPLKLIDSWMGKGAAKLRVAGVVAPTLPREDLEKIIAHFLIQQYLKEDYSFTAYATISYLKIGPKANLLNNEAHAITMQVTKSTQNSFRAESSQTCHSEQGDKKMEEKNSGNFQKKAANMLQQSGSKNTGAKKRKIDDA
Methanococcus maripaludis chaperonin (MmCpn), sequence (Q6LX38 1-543): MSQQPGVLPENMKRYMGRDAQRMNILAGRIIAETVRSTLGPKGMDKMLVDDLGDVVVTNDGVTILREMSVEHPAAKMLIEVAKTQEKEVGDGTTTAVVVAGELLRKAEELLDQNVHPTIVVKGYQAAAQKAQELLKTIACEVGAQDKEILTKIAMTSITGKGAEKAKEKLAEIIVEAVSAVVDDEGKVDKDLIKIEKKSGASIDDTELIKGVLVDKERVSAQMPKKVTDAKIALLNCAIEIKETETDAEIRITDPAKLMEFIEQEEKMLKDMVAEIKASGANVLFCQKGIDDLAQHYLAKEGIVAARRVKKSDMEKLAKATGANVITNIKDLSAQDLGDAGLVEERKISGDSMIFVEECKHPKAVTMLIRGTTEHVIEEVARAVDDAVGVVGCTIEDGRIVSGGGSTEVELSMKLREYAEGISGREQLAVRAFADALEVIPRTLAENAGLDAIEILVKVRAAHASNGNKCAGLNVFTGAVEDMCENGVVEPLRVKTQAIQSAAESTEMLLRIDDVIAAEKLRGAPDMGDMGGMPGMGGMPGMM
Tumor susceptibility gene 101 protein (Homo sapiens), sequence (Q99816 whole entry, looked up, the tested form may be a part): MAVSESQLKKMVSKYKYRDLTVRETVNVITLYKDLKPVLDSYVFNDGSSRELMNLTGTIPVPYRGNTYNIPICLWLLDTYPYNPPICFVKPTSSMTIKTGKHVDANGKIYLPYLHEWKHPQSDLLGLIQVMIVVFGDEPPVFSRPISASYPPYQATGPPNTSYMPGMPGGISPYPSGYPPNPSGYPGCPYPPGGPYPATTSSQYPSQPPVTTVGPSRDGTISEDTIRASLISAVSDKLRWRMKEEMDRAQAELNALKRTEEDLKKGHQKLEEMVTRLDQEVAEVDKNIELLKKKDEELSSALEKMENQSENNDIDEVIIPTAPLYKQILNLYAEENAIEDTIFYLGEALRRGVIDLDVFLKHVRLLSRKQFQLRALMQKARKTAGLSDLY
Thyrotropin receptor (Homo sapiens), sequence (P16473 whole entry, looked up): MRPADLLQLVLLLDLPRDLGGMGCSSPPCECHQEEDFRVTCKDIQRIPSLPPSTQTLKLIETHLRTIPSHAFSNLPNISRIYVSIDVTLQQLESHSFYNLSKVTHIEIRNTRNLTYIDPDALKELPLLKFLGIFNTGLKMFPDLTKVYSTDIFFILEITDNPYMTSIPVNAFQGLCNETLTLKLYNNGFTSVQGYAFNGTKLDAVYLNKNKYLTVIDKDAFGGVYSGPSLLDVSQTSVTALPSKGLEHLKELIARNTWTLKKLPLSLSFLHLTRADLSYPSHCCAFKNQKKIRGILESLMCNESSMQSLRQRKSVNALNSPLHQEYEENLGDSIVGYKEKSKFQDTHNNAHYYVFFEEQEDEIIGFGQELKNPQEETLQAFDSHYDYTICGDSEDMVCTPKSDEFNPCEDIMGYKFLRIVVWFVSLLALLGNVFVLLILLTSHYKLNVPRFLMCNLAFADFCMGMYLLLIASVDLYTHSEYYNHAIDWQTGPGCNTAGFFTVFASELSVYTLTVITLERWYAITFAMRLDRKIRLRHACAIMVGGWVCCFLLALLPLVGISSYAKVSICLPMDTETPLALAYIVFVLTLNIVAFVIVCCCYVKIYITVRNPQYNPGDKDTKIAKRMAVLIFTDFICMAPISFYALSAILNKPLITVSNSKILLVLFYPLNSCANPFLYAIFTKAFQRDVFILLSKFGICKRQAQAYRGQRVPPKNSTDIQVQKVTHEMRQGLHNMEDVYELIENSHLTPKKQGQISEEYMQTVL
Flap endonuclease 1 (Homo sapiens), sequence (P39748 whole entry, looked up): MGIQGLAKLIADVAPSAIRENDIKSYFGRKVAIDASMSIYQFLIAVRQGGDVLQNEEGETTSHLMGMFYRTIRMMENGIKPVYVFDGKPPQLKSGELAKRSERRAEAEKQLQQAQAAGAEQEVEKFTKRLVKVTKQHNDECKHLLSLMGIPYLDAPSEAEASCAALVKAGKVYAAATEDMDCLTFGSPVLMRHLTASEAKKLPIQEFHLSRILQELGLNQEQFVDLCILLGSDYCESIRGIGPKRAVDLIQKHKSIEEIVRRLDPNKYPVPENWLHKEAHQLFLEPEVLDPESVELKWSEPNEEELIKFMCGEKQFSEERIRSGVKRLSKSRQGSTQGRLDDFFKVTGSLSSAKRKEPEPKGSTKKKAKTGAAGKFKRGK

Regarding `O=Nc1c(-c2c(O)[nH]c3ccccc23)[nH]c2ccccc12`, the Potency was 1.58 µM (active) in [1]; 2.24 µM (active) in experiment [2]; 0.398 µM (active) in experiment [3]; 0.501 µM (active) in experiment [4]; 1.17 µM (active) in [13]; 6.31 µM (active) and 7.52 µM (active) in experiment [17]. Also, the Potency entry in experiment [5], in experiment [8], in experiment [9], in experiment [12], in experiment [15] and in [16] was “inactive” throughout. The call in [6], in [7], in experiment [10], in experiment [11], in [14] and in [18] was inactive. For the same compound, the outcome in experiment [19] and in experiment [20] was inactive.
